In the supplement of paper PMC11732987, “Enantioselective OTUD7B fragment discovery through chemoproteomics screening and high-throughput optimisation” (Communications Chemistry, 2025):
Unmarked numbers belong to inactive results.

Legend:
Assay in all cases: log2 ratio of Biotin-Ahx-Ub-VS probe labelling (fragment/DMSO); higher = less target engagement (more negative = stronger competition), active = hit call of the paper (q ≤ 0.05, log2 ratio ≤ -1)
Conditions in all cases: compound concentration: 200 uM; treatment time: 3 h
USP19 = molecular target: T1, USP19 (UniProt O94966)
T1 sequence (whole entry): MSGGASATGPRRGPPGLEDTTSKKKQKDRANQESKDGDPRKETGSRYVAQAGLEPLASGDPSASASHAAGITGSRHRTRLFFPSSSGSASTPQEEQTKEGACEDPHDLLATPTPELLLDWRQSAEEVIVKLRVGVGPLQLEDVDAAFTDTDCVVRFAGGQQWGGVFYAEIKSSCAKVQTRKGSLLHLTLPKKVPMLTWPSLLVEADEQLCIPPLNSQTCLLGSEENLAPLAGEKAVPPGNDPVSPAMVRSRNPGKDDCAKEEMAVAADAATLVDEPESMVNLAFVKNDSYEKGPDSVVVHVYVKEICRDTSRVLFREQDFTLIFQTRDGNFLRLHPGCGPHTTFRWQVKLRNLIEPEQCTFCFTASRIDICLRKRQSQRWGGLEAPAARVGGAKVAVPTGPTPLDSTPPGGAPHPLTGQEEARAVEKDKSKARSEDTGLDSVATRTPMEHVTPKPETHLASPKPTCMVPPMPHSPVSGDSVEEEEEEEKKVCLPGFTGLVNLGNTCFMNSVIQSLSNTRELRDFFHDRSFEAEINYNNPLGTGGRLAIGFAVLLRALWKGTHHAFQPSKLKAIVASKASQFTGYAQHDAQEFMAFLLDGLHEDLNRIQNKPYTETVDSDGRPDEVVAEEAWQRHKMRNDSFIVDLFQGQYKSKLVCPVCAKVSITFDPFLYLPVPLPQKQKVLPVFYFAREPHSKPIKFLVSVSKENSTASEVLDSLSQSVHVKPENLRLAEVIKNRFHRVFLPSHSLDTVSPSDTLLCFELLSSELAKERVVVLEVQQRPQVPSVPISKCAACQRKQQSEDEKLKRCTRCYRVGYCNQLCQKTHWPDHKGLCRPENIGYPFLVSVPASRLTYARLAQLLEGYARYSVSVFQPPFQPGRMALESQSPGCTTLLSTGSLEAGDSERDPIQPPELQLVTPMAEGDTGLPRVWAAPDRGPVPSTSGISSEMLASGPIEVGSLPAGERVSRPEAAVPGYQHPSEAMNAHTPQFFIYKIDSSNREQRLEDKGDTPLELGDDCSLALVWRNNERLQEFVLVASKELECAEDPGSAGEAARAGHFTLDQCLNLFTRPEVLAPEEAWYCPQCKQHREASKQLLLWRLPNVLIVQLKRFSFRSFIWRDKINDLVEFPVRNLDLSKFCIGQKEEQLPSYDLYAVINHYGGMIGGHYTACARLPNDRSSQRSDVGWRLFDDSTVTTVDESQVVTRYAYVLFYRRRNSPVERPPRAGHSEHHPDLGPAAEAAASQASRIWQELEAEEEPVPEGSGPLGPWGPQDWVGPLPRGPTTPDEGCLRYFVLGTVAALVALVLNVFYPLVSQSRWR
Procedure, shortened: (§1)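 The table lists average log2 ratios of fragment over vehicle, from an unpaired t-test on global-median-normalised Spectronaut label-free quantities. Proteins with ≥2 unique peptides were used. Samples were HEK293T lysate (495 µg) treated in triplicate with fragment at 200 µM or vehicle for 3 h, then with Biotin-Ahx-Ub-VS (0.5 µM final) for 1 h, with labelled DUBs NeutrAvidin-enriched and run by diaPASEF LC-MS/MS.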

USP22 = molecular target: T2, USP22 (UniProt Q9UPT9)
T2 sequence (whole entry): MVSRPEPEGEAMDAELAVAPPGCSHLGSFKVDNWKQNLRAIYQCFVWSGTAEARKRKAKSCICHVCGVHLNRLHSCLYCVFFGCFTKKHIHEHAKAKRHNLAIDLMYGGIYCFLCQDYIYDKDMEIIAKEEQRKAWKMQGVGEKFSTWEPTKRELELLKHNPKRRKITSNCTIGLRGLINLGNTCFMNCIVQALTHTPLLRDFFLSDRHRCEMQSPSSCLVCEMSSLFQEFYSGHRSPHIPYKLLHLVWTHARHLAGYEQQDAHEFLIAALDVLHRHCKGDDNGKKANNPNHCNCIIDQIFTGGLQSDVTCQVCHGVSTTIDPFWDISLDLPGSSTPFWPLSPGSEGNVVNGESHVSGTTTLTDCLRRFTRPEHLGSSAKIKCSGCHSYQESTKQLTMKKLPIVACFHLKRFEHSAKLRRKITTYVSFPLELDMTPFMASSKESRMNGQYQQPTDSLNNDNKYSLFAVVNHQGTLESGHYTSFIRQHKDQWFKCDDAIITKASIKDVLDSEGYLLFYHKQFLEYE
Procedure, shortened: as §1

USP24 = USP24 (UniProt Q9UPU5)
Chain of USP24 (Q9UPU5 whole entry): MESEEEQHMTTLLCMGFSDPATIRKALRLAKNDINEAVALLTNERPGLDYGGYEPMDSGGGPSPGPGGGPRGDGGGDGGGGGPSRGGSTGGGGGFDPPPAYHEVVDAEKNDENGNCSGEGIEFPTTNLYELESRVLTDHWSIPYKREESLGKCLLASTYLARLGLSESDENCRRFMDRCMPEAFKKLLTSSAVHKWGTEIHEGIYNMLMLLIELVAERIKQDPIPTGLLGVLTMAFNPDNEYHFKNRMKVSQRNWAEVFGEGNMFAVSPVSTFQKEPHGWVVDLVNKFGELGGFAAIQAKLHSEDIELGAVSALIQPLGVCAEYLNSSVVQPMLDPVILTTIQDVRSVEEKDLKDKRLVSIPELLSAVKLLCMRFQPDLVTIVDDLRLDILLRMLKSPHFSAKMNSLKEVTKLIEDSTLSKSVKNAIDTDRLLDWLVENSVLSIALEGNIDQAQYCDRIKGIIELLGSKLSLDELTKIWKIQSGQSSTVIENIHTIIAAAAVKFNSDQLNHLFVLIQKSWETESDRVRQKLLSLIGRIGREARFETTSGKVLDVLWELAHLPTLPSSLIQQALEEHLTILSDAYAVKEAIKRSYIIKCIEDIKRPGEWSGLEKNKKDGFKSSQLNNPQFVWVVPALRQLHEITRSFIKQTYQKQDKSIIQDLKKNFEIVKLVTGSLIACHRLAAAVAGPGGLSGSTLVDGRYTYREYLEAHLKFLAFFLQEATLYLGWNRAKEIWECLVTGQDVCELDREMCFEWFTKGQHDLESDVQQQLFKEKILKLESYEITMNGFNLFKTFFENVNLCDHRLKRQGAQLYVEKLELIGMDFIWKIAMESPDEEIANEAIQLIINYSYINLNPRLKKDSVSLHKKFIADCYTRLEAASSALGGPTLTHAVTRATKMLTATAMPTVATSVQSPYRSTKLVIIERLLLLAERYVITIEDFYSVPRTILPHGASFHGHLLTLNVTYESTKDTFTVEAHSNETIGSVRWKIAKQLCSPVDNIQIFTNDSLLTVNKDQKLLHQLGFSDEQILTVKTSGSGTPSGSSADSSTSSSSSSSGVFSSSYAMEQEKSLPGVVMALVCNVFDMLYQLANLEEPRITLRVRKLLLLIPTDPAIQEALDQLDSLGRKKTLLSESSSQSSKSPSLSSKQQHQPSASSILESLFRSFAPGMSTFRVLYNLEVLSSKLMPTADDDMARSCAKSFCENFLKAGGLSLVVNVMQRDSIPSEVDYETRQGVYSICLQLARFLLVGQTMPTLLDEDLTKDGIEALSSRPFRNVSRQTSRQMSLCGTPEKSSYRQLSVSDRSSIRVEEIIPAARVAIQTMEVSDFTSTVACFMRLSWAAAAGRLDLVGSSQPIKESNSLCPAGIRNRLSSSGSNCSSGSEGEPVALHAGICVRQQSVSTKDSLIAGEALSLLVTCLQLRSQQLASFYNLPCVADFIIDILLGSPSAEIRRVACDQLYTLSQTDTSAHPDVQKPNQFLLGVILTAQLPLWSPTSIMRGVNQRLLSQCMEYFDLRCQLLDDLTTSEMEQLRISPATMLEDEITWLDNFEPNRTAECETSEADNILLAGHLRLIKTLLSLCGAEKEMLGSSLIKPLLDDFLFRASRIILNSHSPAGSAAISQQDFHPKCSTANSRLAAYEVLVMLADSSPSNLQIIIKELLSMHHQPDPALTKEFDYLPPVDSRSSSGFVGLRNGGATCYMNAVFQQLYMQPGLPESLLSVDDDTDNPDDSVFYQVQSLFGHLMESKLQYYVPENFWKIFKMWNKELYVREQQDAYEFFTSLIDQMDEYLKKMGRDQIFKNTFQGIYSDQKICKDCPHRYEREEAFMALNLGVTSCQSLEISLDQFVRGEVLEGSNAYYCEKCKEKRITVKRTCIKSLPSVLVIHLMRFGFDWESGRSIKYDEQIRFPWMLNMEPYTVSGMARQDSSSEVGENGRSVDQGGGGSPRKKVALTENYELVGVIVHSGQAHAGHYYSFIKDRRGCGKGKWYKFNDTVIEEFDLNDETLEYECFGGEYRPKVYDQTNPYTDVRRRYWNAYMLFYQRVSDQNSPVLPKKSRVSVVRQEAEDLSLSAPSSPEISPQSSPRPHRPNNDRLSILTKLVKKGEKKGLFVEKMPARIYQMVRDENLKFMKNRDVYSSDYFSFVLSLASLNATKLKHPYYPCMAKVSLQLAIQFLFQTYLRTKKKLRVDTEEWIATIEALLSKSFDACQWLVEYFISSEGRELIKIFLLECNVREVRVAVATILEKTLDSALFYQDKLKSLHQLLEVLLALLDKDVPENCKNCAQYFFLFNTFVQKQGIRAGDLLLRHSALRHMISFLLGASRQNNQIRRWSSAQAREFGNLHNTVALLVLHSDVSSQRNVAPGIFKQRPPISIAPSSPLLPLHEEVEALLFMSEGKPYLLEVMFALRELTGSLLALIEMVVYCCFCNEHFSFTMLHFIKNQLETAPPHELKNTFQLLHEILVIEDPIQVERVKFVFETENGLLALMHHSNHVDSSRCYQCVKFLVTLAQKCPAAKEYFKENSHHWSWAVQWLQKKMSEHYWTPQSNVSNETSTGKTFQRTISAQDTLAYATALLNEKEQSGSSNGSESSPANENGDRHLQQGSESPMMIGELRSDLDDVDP
Procedure, shortened: as §1

USP25 = molecular target: T3, USP25 (UniProt Q9UHP3)
T3 sequence (whole entry): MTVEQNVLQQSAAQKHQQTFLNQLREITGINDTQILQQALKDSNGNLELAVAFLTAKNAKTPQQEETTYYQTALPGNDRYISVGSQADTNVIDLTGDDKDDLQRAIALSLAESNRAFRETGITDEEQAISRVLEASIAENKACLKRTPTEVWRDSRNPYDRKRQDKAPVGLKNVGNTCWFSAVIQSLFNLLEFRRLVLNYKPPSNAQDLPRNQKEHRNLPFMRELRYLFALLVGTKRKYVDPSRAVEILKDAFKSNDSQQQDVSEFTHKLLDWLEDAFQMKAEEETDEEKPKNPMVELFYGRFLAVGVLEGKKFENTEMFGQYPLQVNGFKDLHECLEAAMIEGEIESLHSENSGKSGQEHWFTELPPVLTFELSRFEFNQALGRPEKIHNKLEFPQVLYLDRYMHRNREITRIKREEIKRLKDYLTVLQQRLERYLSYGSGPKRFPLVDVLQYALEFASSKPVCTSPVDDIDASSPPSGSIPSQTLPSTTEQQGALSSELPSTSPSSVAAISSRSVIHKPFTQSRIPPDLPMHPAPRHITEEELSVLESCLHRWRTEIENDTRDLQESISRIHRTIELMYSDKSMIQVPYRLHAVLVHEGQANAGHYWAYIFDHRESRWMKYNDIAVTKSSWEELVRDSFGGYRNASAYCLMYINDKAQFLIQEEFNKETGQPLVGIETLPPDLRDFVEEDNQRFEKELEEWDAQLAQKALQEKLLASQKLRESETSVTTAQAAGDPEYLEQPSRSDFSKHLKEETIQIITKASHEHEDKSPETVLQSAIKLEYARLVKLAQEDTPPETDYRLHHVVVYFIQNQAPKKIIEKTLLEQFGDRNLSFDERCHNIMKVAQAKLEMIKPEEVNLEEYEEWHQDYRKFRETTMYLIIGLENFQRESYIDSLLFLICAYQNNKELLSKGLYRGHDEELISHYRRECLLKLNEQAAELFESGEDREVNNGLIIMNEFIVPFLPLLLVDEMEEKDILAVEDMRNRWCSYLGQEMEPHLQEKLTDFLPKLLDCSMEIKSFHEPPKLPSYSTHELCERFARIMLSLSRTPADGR
Procedure, shortened: as §1

USP28 = molecular target: T4, USP28 (UniProt Q96RU2)
T4 sequence (whole entry): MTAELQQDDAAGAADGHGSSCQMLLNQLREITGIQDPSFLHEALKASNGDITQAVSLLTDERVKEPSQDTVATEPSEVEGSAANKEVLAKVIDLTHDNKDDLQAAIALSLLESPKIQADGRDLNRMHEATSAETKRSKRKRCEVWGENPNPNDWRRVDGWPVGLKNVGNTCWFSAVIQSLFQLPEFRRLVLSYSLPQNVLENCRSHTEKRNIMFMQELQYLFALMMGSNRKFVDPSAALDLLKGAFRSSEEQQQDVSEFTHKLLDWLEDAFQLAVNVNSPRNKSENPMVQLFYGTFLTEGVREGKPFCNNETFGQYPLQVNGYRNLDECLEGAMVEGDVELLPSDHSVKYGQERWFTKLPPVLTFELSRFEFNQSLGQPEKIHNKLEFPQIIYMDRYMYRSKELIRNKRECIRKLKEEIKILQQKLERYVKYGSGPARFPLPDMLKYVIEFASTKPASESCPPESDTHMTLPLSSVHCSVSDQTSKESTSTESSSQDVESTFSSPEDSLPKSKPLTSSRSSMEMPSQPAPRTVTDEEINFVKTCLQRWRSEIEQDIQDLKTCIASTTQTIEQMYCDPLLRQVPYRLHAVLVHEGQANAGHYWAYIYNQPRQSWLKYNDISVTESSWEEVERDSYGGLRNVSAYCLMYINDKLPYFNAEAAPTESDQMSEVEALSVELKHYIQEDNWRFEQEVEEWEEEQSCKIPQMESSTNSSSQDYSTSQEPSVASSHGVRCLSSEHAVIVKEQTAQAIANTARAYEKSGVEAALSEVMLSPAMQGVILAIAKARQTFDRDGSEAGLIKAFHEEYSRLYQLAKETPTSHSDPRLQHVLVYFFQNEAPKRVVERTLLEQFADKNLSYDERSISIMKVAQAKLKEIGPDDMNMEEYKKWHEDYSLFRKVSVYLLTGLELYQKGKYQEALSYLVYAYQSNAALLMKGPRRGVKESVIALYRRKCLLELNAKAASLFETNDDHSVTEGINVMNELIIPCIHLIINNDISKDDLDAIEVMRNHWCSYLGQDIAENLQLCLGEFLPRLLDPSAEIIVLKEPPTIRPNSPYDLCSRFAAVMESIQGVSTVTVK
Procedure, shortened: as §1

SMILES: O=C(CCl)NC1CCOc2ccccc21 (stereo not given)
- log2 ratio of Biotin-Ahx-Ub-VS probe labelling (USP19): -0.918
- log2 ratio of Biotin-Ahx-Ub-VS probe labelling (USP22): -0.51
- log2 ratio of Biotin-Ahx-Ub-VS probe labelling (USP24): -1.01 (active)
- log2 ratio of Biotin-Ahx-Ub-VS probe labelling (USP25): -1.23 (active)
- log2 ratio of Biotin-Ahx-Ub-VS probe labelling (USP28): -1.6 (active)
